Results filed as inconclusive are left out. Calls of active or inactive are those of the source. The call rests on the fitted dose curve; in most records, active means well fitted inhibition curve with a large enough effect; inconclusive means small, poorly fitted or top-dose-only effect; inactive means flat fitted curve, though single readings scatter.
Columns and labels:
Experiment in all cases: qHTS profiling for inhibitors of Plasmodium falciparum proliferation (AID 504749); further: nearly all actives have a fitted effect of over 60% in size
Conditions in all cases: P. falciparum in erythrocytes, SYBR Green DNA, 72 h; series mostly up to 28.7 µM
CP286 = system: CP286
Method in brief: (§1)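 Each compound contacts P. falciparum-infected red blood cells for 72 h at 37 C; lysis buffer (Tris, EDTA, saponin, Triton X, SYBR Green I) is added and fluorescence measured next morning; values normalized to controls.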

CP315 = system: CP315
Method in brief: as §1

CP325 = system: CP325
Method in brief: as §1

CP329 = system: CP329
Method in brief: as §1

CP269 = system: CP269
Method in brief: as §1

CP291 = system: CP291
Method in brief: as §1

CP297 = system: CP297
Method in brief: as §1

CP305 = system: CP305
Method in brief: as §1

CP335 = system: CP335
Method in brief: as §1

DFO2036 = system: DFO2036
Method in brief: as §1

Measured: Potency
Potency means the concentration at half of the fitted maximal effect.

Oc1ccc(Cl)cc1Cc1ccccc1
inactive: CP286 | CP315 | CP325 | CP329

CC(C)=CC1C(C(=O)OCc2cccc(Oc3ccccc3)c2)C1(C)C (stereo not given)
inactive: CP269 | CP291 | CP297 | CP305 | CP315 | CP325 | CP329 | CP335 | DFO2036

Cc1cccc(C)c1NC1=NCCCS1
inactive: CP315

CCCN1CCC[C@@H]2Cc3[nH]ncc3C[C@H]21
inactive: CP269 | CP291 | CP297 | CP305 | CP315 | CP325 | CP329 | CP335

CC(C)NCC(O)c1ccccc1Cl (stereo not given)
active: CP286 10 µM | CP297 15.1 µM
inactive: CP315 | CP329

Oc1cc(Cl)ccc1Oc1ccc(Cl)cc1Cl
inactive: CP305
active: CP269 12 µM | CP286 12.6 µM | CP297 15.1 µM | DFO2036 10 µM

O=C(O)c1ccc2[nH]cc(CCCCN3CC=C(c4ccccc4)CC3)c2c1
inactive: CP269 | CP286 | CP291 | CP305 | CP315 | CP325 | CP329 | CP335 | DFO2036

C=C(C)[C@H]1Cc2c(ccc3c2O[C@@H]2COc4cc(OC)c(OC)cc4[C@@H]2C3=O)O1
inactive: CP286 | CP297 | CP305 | CP315 | CP325 | CP329 | DFO2036

N#CC(C#N)=Cc1ccc(O)c(O)c1
inactive: CP269 | CP286 | CP291 | CP305 | CP315 | CP325 | CP329 | DFO2036

O=[N+]([O-])c1cc([As](=O)(O)O)ccc1O
active: CP291 5.1 µM | CP335 4.55 µM | DFO2036 3.55 µM

O=c1[nH]c2ccccc2n1CCCN1CCC(n2c(=O)[nH]c3cc(Cl)ccc32)CC1
inactive: CP325 | DFO2036
active: CP286 11.2 µM | CP297 8.49 µM | CP335 10.7 µM

CN1C[C@H](CNC(=O)OCc2ccccc2)C[C@@H]2c3cccc4c3c(cn4C)C[C@H]21
active: CP286 8.91 µM | CP335 6.75 µM | DFO2036 8.91 µM

c1ccc2c(c1)OCC(C1=NCCN1)O2 (stereo not given)
inactive: CP269 | CP286 | CP291 | CP297 | CP305 | CP315 | CP325 | CP329 | DFO2036

CC(CCc1ccccc1)NC(C)C(O)c1ccc(O)cc1 (stereo not given)
inactive: CP315 | DFO2036

CC(C)(N)Cc1ccc(Cl)cc1
inactive: CP269 | CP286 | CP291 | CP315 | CP325 | DFO2036

Fc1ccc(C(OCCN2CCN(CCCc3ccccc3)CC2)c2ccc(F)cc2)cc1
active: CP269 15.1 µM | CP286 11.2 µM | CP291 10.7 µM | CP305 10.7 µM | CP325 15.1 µM | CP335 9.53 µM | DFO2036 11.2 µM

CCC1(C2=NCCN2)Cc2ccccc2O1 (stereo not given)
active: CP297 9.53 µM | CP335 8.49 µM

Cc1ccc(S(=O)(=O)N[C@@H](CCCCN)C(=O)CCl)cc1
inactive: CP269 | CP297 | CP315

CCN(CC)CCOC(=O)C(O)(c1ccccc1)c1ccccc1
inactive: CP269 | CP286 | CP291 | CP305 | CP315 | CP325 | CP329 | DFO2036

Cc1ccc(-c2nc3ccc(C)cn3c2CC(=O)N(C)C)cc1
inactive: CP269 | CP286 | CP291 | CP305 | CP315 | CP325 | CP329 | CP335

N[C@@H](Cc1ccc(N(CCCl)CCCl)cc1)C(=O)O
inactive: CP291 | CP297 | CP305 | CP315 | CP325 | CP329

COc1ccc(C(CN(C)C)C2(O)CCCCC2)cc1 (stereo not given)
inactive: CP269 | CP286 | CP291 | CP305 | CP315 | CP329 | DFO2036

CCN(CC)CCN1C(=O)CN=C(c2ccccc2F)c2cc(Cl)ccc21
inactive: CP269 | CP286 | CP297 | CP305 | CP315 | CP325 | DFO2036

CCCC1CCCCN1 (stereo not given)
inactive: CP269 | CP286 | CP291 | CP297 | CP305 | CP315 | CP325 | CP329 | CP335 | DFO2036

C#CCOC(C(=O)OCCN(C)C)(c1ccccc1)c1ccccc1
inactive: CP269 | CP286 | CP291 | CP297 | CP305 | CP315 | CP325 | CP329 | DFO2036
